Consider 40 compounds from PubChem BioAssay (NCI).

The panel holds about 83,000 compounds, 20% with a hit somewhere; the sample as a whole holds those more often.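 Cell lines were cultured in 96-well plates, exposed to a single compound concentration, and assessed for percent growth 48 hours later.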 The source made the active and inactive calls. Rule for the calls: active = growth percent below 10; inactive = the rest.

The test deals with HL-60(TB) leukemia. Kind of test: NCI-60 one-dose screen, 48 h (100 = growth as untreated, 0 = no growth, -100 = all killed). To be noted: 10 µM unless noted.
Take `Cc1cccc2c(NCCN(C)C)c3cccc(C(=O)NCCN(C)C)c3nc12`: the growth was -8.73% (active).
Next, `COc1ccc2nc3ccccc3c(NCc3ccccc3)c2c1`: 8.18% (active).
For `CSc1nc(N)c(NS(=O)(=O)c2ccc(C(C)=O)cc2)c(=O)[nH]1`, the growth is 108% (inactive).
With `Cc1cccc2c(=O)c3c(sc12)c(N1CCNCC1)nc1ccccc13`, the growth was 52.9% (inactive).
In the case of `CC/C=C\C[C@H](O)C/C=C1/C(=O)C=C[C@@H]1C/C=C\CCCC(=O)O` it was 75.2% (inactive); in that of `Nn1c(-c2ccc(Cl)cc2)nc2c(-c3ccc(Cl)cc3)nc3ccc(Cl)cc3c2c1=O`, 43.4% (inactive).
Next, `CC(=O)O[C@H]1C[C@@H]2C(C)(C)C(=O)CC[C@@]2(C)c2ccc(C(C)C)cc21`: 99.2% (inactive); `C/C(=C\CCc1ccoc1)CC/C=C(\C)CCCNc1ccc(F)cc1`: 9.6% (active).
In the case of `CCN(CC)CCOc1ccc(/C(=C(\Cl)c2ccccc2)c2ccccc2)cc1` it was 75.9% (inactive); in that of `N=c1sc(Cc2cc(Cl)ccc2Cl)cn1CC(=O)c1ccccc1`, 29.6% (inactive).
Consider `CC(=O)Nc1c(Br)cc2c(c1Br)Cc1cc(Br)ccc1-2`, for which the growth is 98.5% (inactive).
Next, `CSc1nc(O)c(-c2ccccc2)c(=O)[nH]1`: 89.5% (inactive); `COc1cc(NC(=O)c2cccc(-c3cc(=O)c4c(O)c(OC)c(OC)cc4o3)c2)cc(OC)c1OC`: 78% (inactive).
`CO[C@H]1C[C@@H]2CC[C@@H](C)[C@@](O)(O2)C(=O)C(=O)N2CCCC[C@H]2C(=O)O[C@H]([C@H](C)C[C@@H]2CC[C@@H](O)[C@H](OC)C2)CC(=O)[C@H](C)/C=C(\C)[C@@H](O)[C@@H](OC)C(=O)[C@H](C)C[C@H](C)\C=C/C=C/C=C/1C`: the growth is 16.5% (inactive).
Next, `CCOC(=O)C(Cc1cc(I)c(O)c(I)c1)NC(=O)c1ccccc1` (stereo not given): 90.2% (inactive); `O=C(Nc1ccc(-n2cc(-c3ccncc3)c(-c3ccc(O)c(Cl)c3)n2)cc1)c1ccc(Cl)c(C(F)(F)F)c1`: 10.9% (inactive); `O=C1OC(c2ccccc2)(c2ccccc2)c2ccsc21`: 86.6% (inactive).
Next, `COc1ccc2c(c1)nc(N)c1c3cc(C)c(C)cc3cn21`: 79.6% (inactive).
In the case of `CCc1c2c(nc3ccc(OCc4ccc(B(O)O)cc4)cc13)-c1cc3c(c(=O)n1C2)COC(=O)[C@]3(O)CC` it was -40.8% (active); in that of `CCOC(=O)c1ccc(Nc2sc(C(=O)c3cccc([N+](=O)[O-])c3)c(N)c2C#N)cc1`, 4.04% (active).
Take `CN(C)c1ccc(/C=C\c2cccc[n+]2C)cc1`: the growth was 27.2% (inactive).
`N#Cc1c(-c2ccccc2)nc(SCc2nnc(-c3ccc(Cl)cc3)o2)[nH]c1=O`: the growth is 92.2% (inactive).
Next, `CCOC(=O)c1nn(C2CCCCO2)c2ccc(NC(=O)CSc3nc4ccccc4c(=O)[nH]3)cc12` (stereo not given): 118% (inactive).
For `C=CCn1c(C)nc2cc(Nc3nc(Cl)nc4ccccc34)ccc21`, the growth is 84.1% (inactive).
In the case of `O=C1C2=C(C(=O)c3c(O)ccc(O)c31)N(c1cccnc1)Cc1ccccc1O2` it was -23.5% (active); in that of `C[N+](C)(C)CC(=O)N/N=C\c1ccco1`, 53% (inactive); in that of `Brc1ccc(-c2nnc3c4[nH]ccc4ncn23)cc1`, 100% (inactive).
Take `CC[C@H](C)[C@H](N)C(=O)O`: the growth was 115% (inactive).
For the compound `CN(C)CCOc1cccc(-c2nc3sccn3c2-c2ccnc(S(C)(=O)=O)n2)c1`, the growth is 104% (inactive).
Next, `O=C(Nc1ccncc1)C(=O)c1cn(S(=O)(=O)c2cccc(Cl)c2)c2ccccc12`: 41.8% (inactive); `Oc1c(Cl)cc(Cl)c2ccc(CN3CCNCC3)nc12`: 44.1% (inactive); `COc1cc2nc(NC3CCCC3)nc(NC3CCN(C(C)C)CC3)c2cc1OC`: 88.7% (inactive).
With `CC1Cc2c(ncn3c(-c4ccc(F)cc4)nnc23)N(C)c2ccccc21` (stereo not given), the growth was 91.2% (inactive).
In the case of `COc1cccc2c1C(=O)c1c(O)c3c(c(O)c1C2=O)C[C@@](O)(C(=O)COC(=O)c1ccccc1)C[C@@H]3OC1CC(N)C(O)C(C)O1` (stereo not given in full) it was -74.8% (active); in that of `CC1SC(c2ccccc2O)N(NC(=O)CCC(=O)c2nc3ncccc3[nH]2)C1=O` (stereo not given), 101% (inactive).
In the case of `CCN1C(=O)N(CC)C2C1NN=C1SCC(=O)N12` (stereo not given) it was 99.1% (inactive); in that of `CC(C)c1ccc2nc3ccc(C(=O)NCCN4CCN(c5ccccc5)CC4)cn3c(=O)c2c1`, 74.9% (inactive).
In the case of `O=C(Nc1ccncc1)C(=O)c1cn(S(=O)(=O)c2ccc(Cl)cc2)c2ccccc12` it was 18.3% (inactive).
In the case of `CCC(=O)Oc1ccc(/C(=C(\C)c2ccccc2)c2ccc(OCCN(CC)CC)cc2)cc1`, the growth was 45.1% (inactive).
In the case of `COC(OC)C1(c2ccccc2)NC(=O)NC1=O` (stereo not given) it was 122% (inactive).
